The source of these data is PubChem BioAssay (NCATS).

A short description of assay [1]: Viability counterscreen for antagonist of constitutive androstane receptor (CAR) against the NCATS DSHEA and TCM libraries (AID 1794837).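 Also: compound exposure lasted 24 h before viability reading.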 The method, boiled down:
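Fluorescence from CellTiter-Fluor reports live-cell protease activity in HepG2-CYP2B6-hCAR cells treated for 24 h with substances alongside 48 uM CITCO.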
(In general: A counterscreen serves to expose hits that act by an unwanted route or on another target.)

A short description of assay [2]: Viability counterscreen for agonist of constitutive androstane receptor (CAR) against the NCATS DSHEA and TCM libraries (AID 1794838).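 Also: cells exposed to compound for 24 h.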 The method, boiled down:
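In agonist mode, PK11195 is added at 0.75 uM final to HepG2-CYP2B6-hCAR cells dosed with test substances. Cultures incubate 24 h at 37C before a protease-based fluorogenic viability readout.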

The target of assay [3] is Nuclear receptor subfamily 1 group I member 3 (Homo sapiens) (UniProt Q14994). As to the kind of experiment: Primary qHTS for agonist of constitutive androstane receptor (CAR) against the NCATS DSHEA and TCM libraries (AID 1794839).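 Also: HepG2 cells expressing human CAR with a CYP2B6 reporter plus PK11195 antagonist; luciferase reporter luminescence read with ONE-Glo.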 The gist of the method:
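Cells stably carrying hCAR and a CYP2B6 reporter (HepG2 background) are seeded and allowed 5 h to adhere. Substances at multiple concentrations are added alongside 0.75 µM PK11195, and luciferase signal is measured after 24 h.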
In general terms: Quantitative high-throughput screening tests each substance at several concentrations.

Assay [4] in a line: HepG2 viability counterscreen (readout 2: ATP content) against the NCATS DSHEA and TCM libraries (AID 1794840).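 Also: HepG2 cells exposed to substances for about 24 h.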 The gist of the method: (§1)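 Cytotoxicity was assessed in HepG2 cells plated at 1,000 cells/well and exposed for about 24 hours to a concentration series. Protease activity and ATP content were measured sequentially in each well.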
Assay [5] can be described thus: HepG2 viability counterscreen (readout 1: protease activity) against the NCATS DSHEA and TCM libraries (AID 1794841).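 Also: cells exposed to compounds for about 24 h before the protease read.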 The gist of the method: as §1
Assay [6] can be described thus: Quantitative High-Throughput drug screen in 47 multiple myeloma cell lines against the NCATS MIPE library collection: FR4_PLB cell viability assay (AID 1918924; also: nearly all actives have a fitted effect of over 35% in size; also: potency is read from the fitted curve at half-maximal effect). The method, boiled down: (§2)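 Viability readout: CellTiter-Glo luminescence following 5 min room-temperature incubation with reagent. Prior exposure: 48 h, 37C, humidified 5% CO2, 500 cells per well.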
Assay [7] is described as follows: Quantitative High-Throughput drug screen in 47 multiple myeloma cell lines against the NCATS MIPE library collection: EJM_DSMZ cell viability assay (AID 1918926; also: nearly all actives have a fitted effect of over 30% in size; also: potency is read from the fitted curve at half-maximal effect). The method, boiled down: (§3)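 CellTiter-Glo ATP luminescence gave viability after 48 h compound treatment at 37C of 500 multiple myeloma cells per well. Normalisation used DMSO-only wells as 100% and media-only wells as 0% viability; primary qHTS of approved and investigational drugs.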

A short description of assay [8]: Quantitative High-Throughput drug screen in 47 multiple myeloma cell lines against the NCATS MIPE library collection: AMO1_DSMZ cell viability assay (AID 1918927; also: nearly all actives have a fitted effect of over 30% in size; also: potency is read from the fitted curve at half-maximal effect). The method, boiled down:
as §3

Assay [9] is described as follows: Quantitative High-Throughput drug screen in 47 multiple myeloma cell lines against the NCATS MIPE library collection: ARD_JJKsccE7 cell viability assay (AID 1918929; also: potency is read from the fitted curve at half-maximal effect). The method, boiled down:
as §3

Assay [10] is described as follows: Quantitative High-Throughput drug screen in 47 multiple myeloma cell lines against the NCATS MIPE library collection: Karpas620_DSMZ cell viability assay (AID 1918959). Also: nearly all actives have a fitted effect of over 30% in size. Also: potency is read from the fitted curve at half-maximal effect. The gist of the method: as §2
Assay [11] addresses Glutathione peroxidase 1 (Homo sapiens) (UniProt P07203). The assay can be described thus: Primary qHTS Assay for Inhibitors of Recombinant Selenoprotein Glutathione Peroxidase 1 (GPX1) (AID 1845191). Also: nearly all actives have a fitted effect of over 65% in size. The method, boiled down: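 Recombinant GPX1 (10 nM final) was preincubated with compound for 30 min at room temperature, then reacted with 1 mM GSH, 0.5 mM CHP, 0.5 mM NADPH and 100 nM glutathione reductase; NADPH fluorescence (340/450 nm) was read at 0 and 15 min.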

Assay [12] deals with Phospholipid hydroperoxide glutathione peroxidase GPX4 (Homo sapiens) (UniProt P36969). As to the kind of experiment: Primary qHTS Assay for Inhibitors of Recombinant Selenoprotein Glutathione Peroxidase 4 (GPX4) (AID 1845192). Also: series mostly up to about 50 µM; nearly all actives have a fitted effect of over 65% in size. The method, boiled down:
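GR-coupled readout: 100 nM GR, 1 mM GSH, 0.5 mM NADPH; NADPH fluorescence (ex 340/em 450 nm) read at t=0 and after 15 min RT. GPX4 200 nM, preincubated 30 min with compound; substrate 0.5 mM CHP.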

Assay [13] has as its target Luciferin 4-monooxygenase (Photinus pyralis) (UniProt P08659). The assay can be described thus: Primary firefly luciferase (FLuc) qHTS assay for identification of artifact compounds. (AID 1845220). Also: nearly all actives have a fitted effect of over 60% in size. The gist of the method: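 Reaction readout was CCD-imaged luminescence, taken 5 min after adding 10 nM purified firefly enzyme to compound-treated wells holding 10 uM luciferin and ATP in pH 7.6 buffer.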

The nature of assay [14]: Primary fluorescence-based thiol-reactive (MSTI) qHTS assay for identification of artifact compounds. (AID 1845221).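 Also: series mostly up to about 54 µM; thiol-reactive compounds lower the probe fluorescence signal; nearly all actives have a fitted effect of over 65% in size.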 The gist of the method:
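qHTS titration of compound; 4 uM MSTI, PBS pH 7.4, 2% DMSO; 1 h RT, dark; fluorescence 525/598 nm; normalized to Acetyl-MSTI and MSTI; 4-parameter Hill fit.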

Assay [15] has as its system Nanoluciferase (engineered Oplophorus gracilirostris luciferase). The assay can be described thus: Primary Nanoluciferase (NLuc) qHTS assay for identification of artifact compounds. (AID 1845222).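 Also: NLuc secreted into diluted conditioned medium of S16 cells; series mostly up to about 54 µM.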 The gist of the method: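 Concentration-response data were obtained by luminescence after 5 min with Nano-Glo substrate at 1:100. The enzyme was diluted S16 NLuc-expressing cell medium, preincubated with compound for 15 min at RT. Curves were fitted with a 4-parameter Hill model.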

Assay [16] in a line: Primary redox qHTS assay for identification of artifact compounds. (AID 1845223). The gist of the method: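 Amplex Red (25 uM) and HRP (250 mU/mL) in HBSS, with compounds for 15 min, then 250 uM DTT for 30 min, room temperature, dark. Fluorescence 525/598 nm read; normalized to DMSO and 10 uM DA3003; Hill fit.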
Assay [17] can be described thus: Quantitative High-Throughput drug screen in 47 multiple myeloma cell lines against the NCATS MIPE library collection: Delta47_JCRB cell viability assay (AID 1918925; also: nearly all actives have a fitted effect of over 45% in size; also: potency is read from the fitted curve at half-maximal effect). The method, boiled down:
as §3

Assay [18] in a line: Quantitative High-Throughput drug screen in 47 multiple myeloma cell lines against the NCATS MIPE library collection: ARP1_JJKsccF8 cell viability assay (AID 1918928; also: nearly all actives have a fitted effect of over 40% in size; also: potency is read from the fitted curve at half-maximal effect). The method, boiled down: (§4)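 Here, 48 h treatment with MIPE 4.0 agents at 37 °C preceded an ATP luminescence read. Plating density was 500 cells per well.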
Assay [19] is described as follows: Quantitative High-Throughput drug screen in 47 multiple myeloma cell lines against the NCATS MIPE library collection: KMM1_JCRB cell viability assay (AID 1918960). Also: nearly all actives have a fitted effect of over 30% in size. Also: potency is read from the fitted curve at half-maximal effect. The gist of the method: as §4
A short description of assay [20]: NCATS anti-infectives library activity on the primary C. elegans qHTS viability assay (AID 1745855; calls by dose curve; also: potency is read from the fitted curve at half-maximal effect). The gist of the method: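 Viability read-out is GFP fluorescence of PE254-GFP-FLuc C. elegans, measured by laser cytometry (488 nm) at day 0, 3 and 7. Ten L1 worms per well were incubated 7 days at 21 °C with compounds and bacterial capsules in S medium.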

The structures appear in SMILES notation. Values without a mark were called inactive. Results filed as inconclusive are left out. Active and inactive are the calls of the source. Unless noted, calls follow the shape of the dose curve; as a rule, active = well fitted curve in the direction sought with a large enough effect; inconclusive = small, poorly fitted or top-dose-only effect, or another doubt; inactive = no such curve, though single readings can be large; an effect the other way counts as inactive or inconclusive.

Sequence of Phospholipid hydroperoxide glutathione peroxidase GPX4 (Homo sapiens) (P36969 whole entry, looked up): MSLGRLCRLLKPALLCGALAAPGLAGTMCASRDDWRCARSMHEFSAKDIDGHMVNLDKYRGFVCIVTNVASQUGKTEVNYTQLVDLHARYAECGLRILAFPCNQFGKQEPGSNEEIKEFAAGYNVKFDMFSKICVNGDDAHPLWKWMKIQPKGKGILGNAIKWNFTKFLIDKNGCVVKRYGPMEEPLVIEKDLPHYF
Sequence of Glutathione peroxidase 1 (Homo sapiens) (P07203 whole entry, looked up): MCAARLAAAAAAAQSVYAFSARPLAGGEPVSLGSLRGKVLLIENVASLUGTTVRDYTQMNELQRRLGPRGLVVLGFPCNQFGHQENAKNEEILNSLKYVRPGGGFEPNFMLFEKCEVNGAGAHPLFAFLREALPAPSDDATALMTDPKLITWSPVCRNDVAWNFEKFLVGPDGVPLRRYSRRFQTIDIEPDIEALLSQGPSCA
Sequence of Nuclear receptor subfamily 1 group I member 3 (Homo sapiens) (Q14994 whole entry, looked up): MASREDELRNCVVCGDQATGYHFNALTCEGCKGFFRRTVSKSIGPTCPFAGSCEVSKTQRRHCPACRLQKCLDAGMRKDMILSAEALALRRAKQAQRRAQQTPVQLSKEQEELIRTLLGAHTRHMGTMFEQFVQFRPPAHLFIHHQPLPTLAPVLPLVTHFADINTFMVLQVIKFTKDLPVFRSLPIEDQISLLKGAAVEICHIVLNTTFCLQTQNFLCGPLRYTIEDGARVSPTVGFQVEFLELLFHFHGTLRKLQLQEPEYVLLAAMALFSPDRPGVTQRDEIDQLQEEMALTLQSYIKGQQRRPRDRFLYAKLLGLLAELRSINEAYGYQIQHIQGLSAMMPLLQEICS

With `C[C@@]12C[C@@]3(O)O[C@@H](O1)[C@]1(COC(=O)c4ccccc4)[C@@H]3C[C@@]12O[C@@H]1O[C@H](CO)[C@@H](O)[C@H](O)[C@@H]1O`, the outcome in assay [1], in [2], in assay [3], in assay [4] and in assay [5] was inactive. For the same compound, the Potency entry in assay [6], in assay [7], in assay [8], in assay [9] and in assay [10] was “inactive” in each case.

Turning to `O=C(O)c1ccc(Nc2ncc3c(n2)-c2ccc(Cl)cc2C(c2c(F)cccc2F)=NC3)cc1`, the Potency entry in assay [11], in assay [12], in [13], in assay [14], in [16] and in assay [6] was “inactive” throughout. Besides, the compound was classed as inactive in assay [15]. Also, the Potency is 935 nM (active) in assay [17], 23.5 µM (active) in [7], 0.187 µM (active) in [8] and 10.5 nM (active) in assay [18].

In the case of `CC(O)(C#Cc1ccc2c(c1)N(c1nc(N)ncc1Cl)CC2)c1nccs1` (stereo not given), the Potency entry in assay [11], in assay [12], in [13] and in [14] was “inactive” throughout. Moreover, the outcome in [15] was inactive. Further, the Potency in [17] was 2090 nM (active); in assay [7] it was 11.8 µM (active); in [8], 13.2 µM (active); in assay [9], 18.7 µM (active); in assay [19], 5.26 µM (active).

With `O=C1c2c(O)cccc2[C@@H]([C@@H]2O[C@H](CO)[C@@H](O)[C@H](O)[C@H]2O)c2cc(CO)cc(O)c21`, the outcome in assay [1], in assay [2], in assay [3], in assay [4] and in assay [5] was inactive. Moreover, the Potency entry in assay [6], in assay [7], in assay [8], in [18], in assay [10] and in assay [19] was “inactive” each time.

Regarding `CC(C)C[C@H](NC(=O)[C@@H](NC(=O)c1cccc(-c2ccccc2)n1)[C@@H](C)O)B(O)O`, the Potency in [20] is 2.05 µM (active); in assay [6], 20.9 nM (active); in assay [17], 16.6 nM (active); in assay [7], 0.0469 µM (active); in [18], 16.6 nM (active); in [10], 0.0148 µM (active). The Potency in assay [19] was 0.0074 µM (active). Besides, the Potency entry in [11], in assay [12], in assay [13] and in [14] was “inactive” each time. Further, the compound was called inactive in [15].

Consider `C=C(C)[C@@H]1CC[C@]2(C(=O)O)CC[C@]3(C)[C@H](CC[C@@H]4[C@@]5(C)CC[C@H](O)C(C)(C)[C@@H]5CC[C@]43C)[C@@H]12`, for which the compound was called inactive in assay [1], in assay [3], in assay [4] and in assay [5]. For the same compound, the Potency entry in assay [11], in assay [12], in assay [6], in [17], in [7] and in assay [8] was “inactive” in each case. Also, the Potency result in assay [18], in [9] and in assay [10] was “inactive” in each case.

`CC1=C(C(=O)Nc2cc3cn[nH]c3cc2F)C(c2ccc(Cl)cc2F)N=C(c2ccnc(Cl)c2)N1` (stereo not given): the Potency result in [11], in assay [12], in assay [13], in assay [14] and in [16] was “inactive” in each case. For the same compound, the results for the Potency in assay [8], in assay [10] and in assay [19] were 14.8 µM (active), 18.7 µM (active) and 20.9 µM (active), respectively.
